The list is not random: actives were taken first. Their share in the collection is about 5.4%.
PHOSPHO1 block – PHOSPHO1 (human) inhibition. recombinant PHOSPHO1, absorbance phosphatase assay. Q8TCT1. 290,000 tested, 1.1% active. inhibition, % at 13.3 µM; in the data active = inhibition above about 60%
aDG glyco act – increases alpha dystroglycan glycosylation; 360,000 tested, 0.22% active; AID 624168; Pro5-aDG cells, alpha-DG glycosylation AlphaScreen (IIH6); 0% Pro5, 100% B10-LARGE cell signal; activation, % at 10 µM;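 active = activation of at least 8% versus controls, or a plate z-score of at least 8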;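 also: Pro5 are CHO cells carrying HIG-tagged alpha-DG that lacks glycosylation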
rCAG binder – molecules binding r(CAG) RNA repeats | r(CAG) RNA repeat, TO-PRO-1 dye displacement fluorescence | inhibition, % at 3 µM | 370,000 tested, 1.3% active | AID 651821;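 active = inhibition above the plate cutoff, the mean of all test compounds on that plate plus 3 SD, cut at about 35% in these data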;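 also: 0% = DMSO alone and 100% = 100 µM mitoxantrone as full dye displacement; higher means more dye released from RNA so lower well fluorescence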
A3A deaminase – human APOBEC3A DNA deaminase inhibition; recombinant A3A, FAM/TAMRA ssDNA deamination fluorescence; inhibition, % at 20 µM; 330,000 tested, 0.41% active; AID 493011;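 active = at least 40% inhibition at 20 µM here, with at most 30% in a related deaminase screen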;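 also: plate controls were A3A with DMSO for no effect and wells lacking A3A enzyme for full effect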
APOBEC3G inh – APOBEC3G (human) deaminase inhibition. recombinant A3G, ssDNA deamination FAM/TAMRA fluorescence. inhibition, % at 20 µM. 330,000 tested, 0.28% active. AID 493012;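 active = inhibition of at least 40% at 20 µM, with no more than 30% in the related APOBEC3A deaminase screen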;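 also: plate controls were DMSO wells with A3G for no effect and wells lacking A3G enzyme for full effect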
Target sequence (Q9HC16 whole entry, looked up): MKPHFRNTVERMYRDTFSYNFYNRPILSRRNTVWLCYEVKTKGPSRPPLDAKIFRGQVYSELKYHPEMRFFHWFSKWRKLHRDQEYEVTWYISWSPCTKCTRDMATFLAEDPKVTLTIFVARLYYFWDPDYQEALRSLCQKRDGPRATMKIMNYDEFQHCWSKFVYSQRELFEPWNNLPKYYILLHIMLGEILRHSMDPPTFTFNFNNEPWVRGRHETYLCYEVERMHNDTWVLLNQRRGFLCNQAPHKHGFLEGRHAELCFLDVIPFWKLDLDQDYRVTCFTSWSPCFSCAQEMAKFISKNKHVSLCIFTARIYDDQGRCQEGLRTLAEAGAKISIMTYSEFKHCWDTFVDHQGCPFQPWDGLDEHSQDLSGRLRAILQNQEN
ALR H2O2 inh – inhibitors of human sulfhydryl oxidase ALR; purified ALR, DTT oxidation, H2O2 HRP-luminol luminescence; AID 485317; 290,000 tested, 3.8% active; inhibition, % (concentration not given with the values);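 active = mean replicate inhibition above about 79%, with every replicate also reaching it, limit read from the data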
aDG conf – alpha-DG glycosylation activation, confirmation | Pro5-aDG cells, IIH6 AlphaLISA; scaled to LARGE-overexpressing B10 cells as 100% | 600 tested, 17% active | AID 651671 | shares compounds with aDG glyco act | activation, % at 10 µM (by protocol);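 active = activation of at least 7% in one or more replicates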;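 also: cells exposed to compound for two days before detection; 0% = DMSO-treated Pro5 cells and 100% = DMSO-treated B10-LARGE cells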
An asterisk follows results filed as active.

Cc1cc(OC(=O)c2c(C)cc(OC(=O)c3c(C)cc(O)cc3O)cc2O)cc(O)c1C(=O)O was read as aDG glyco act 6.1*, rCAG binder 68.8*, A3A deaminase 5.8, APOBEC3G inh 0.0 and aDG conf 0.2.
`N#CCC(=O)Nc1ccc(C(=O)OCC(=O)N=c2sccn2Cc2ccccc2Cl)cc1` gave aDG glyco act 5.4*, rCAG binder 20.0, A3A deaminase 0.0, APOBEC3G inh -5.3, ALR H2O2 inh 74.4 and aDG conf 1.0.
CCOC(=O)N1CCN(CC(O)COc2ccccc2C(C)C)CC1 (configuration not stated) was read as PHOSPHO1 block 45.0, aDG glyco act 0.5, rCAG binder -11.6, A3A deaminase 0.2, APOBEC3G inh 1.2 and ALR H2O2 inh -2.7.
For NC(=S)NN=C(c1ccc(Br)cc1)C1CC1 the results were aDG glyco act 5.7*, rCAG binder 1.3 and aDG conf 1.4.
Screening COC(=O)c1ccc(/C=N/Nc2nc(-c3ccccc3)cs2)cc1 returned PHOSPHO1 block 3.6, aDG glyco act 1.2, rCAG binder 4.7, A3A deaminase -1.3, APOBEC3G inh -0.9 and ALR H2O2 inh 69.7.
CC(=O)c1ccc(N2CCN(C(=O)Nc3ccc(C(C)C)cc3)CC2)cc1 was read as PHOSPHO1 block -20.5, aDG glyco act 7.4*, rCAG binder -6.3, A3A deaminase 1.4, APOBEC3G inh -7.7, ALR H2O2 inh -2.7 and aDG conf 6.8*.
Screening COc1ccc(OCc2nnc(SCC(=O)Nc3ccc(C)cc3)o2)cc1 returned PHOSPHO1 block 26.6, aDG glyco act -0.2, rCAG binder 1.4, A3A deaminase -3.3, APOBEC3G inh -8.6 and ALR H2O2 inh 2.3.
`COc1ccccc1[C@@H]1C(c2cccc(C)c2)=NN(c2ccc(Br)cc2)[C@H]1C(=O)N1CCOC1=O` gave aDG glyco act 4.9*, rCAG binder 7.1, A3A deaminase -1.5, APOBEC3G inh -1.6 and aDG conf -0.2.
O=C(CCN1C(=O)COc2ccccc21)NCCCN1CCCC1 was read as PHOSPHO1 block 12.6, aDG glyco act 6.4*, rCAG binder -1.3, A3A deaminase -6.1, APOBEC3G inh -5.7, ALR H2O2 inh -2.6 and aDG conf 1.7.
FC(F)(F)c1cccc(Cc2noc(CN3CCC(c4ccncc4)CC3)n2)c1 was read as PHOSPHO1 block 39.7, aDG glyco act 6.1*, rCAG binder -8.5, A3A deaminase -1.5, APOBEC3G inh -3.5, ALR H2O2 inh 1.6 and aDG conf 1.5.
`COC(=O)C1CN(Cc2cn(Cc3ccc(F)cc3)nn2)CCS(=O)(=O)N1Cc1ccc(C)cc1` (configuration not stated) gave rCAG binder 2.1.
CCN(CC)S(=O)(=O)c1ccc(=O)n(CC(=O)N2Cc3ccccc3CC2C(N)=O)c1 (configuration not stated) was read as aDG glyco act 3.4*, rCAG binder -10.8, A3A deaminase -1.7, APOBEC3G inh -7.6 and aDG conf -1.0.
For COC(=O)[C@]12C[C@H](CC(=O)N3CCCCC3)C(=O)N(CCc3ccc(OC)c(OC)c3)C1=C[C@H](C1CCCC1)O[C@@H]2C the results were rCAG binder 0.1.
`COc1ccc(CNc2ccc3c(c2)ncn3-c2ccccc2OC)cc1` gave PHOSPHO1 block -11.4, aDG glyco act -0.3, rCAG binder -2.9, A3A deaminase -7.5, APOBEC3G inh -7.1 and ALR H2O2 inh 50.0.
Screening COc1ccc(CN2CCC(C(=O)Nc3ccc(Oc4cccnc4)cc3)CC2)c(C)c1C returned PHOSPHO1 block 34.4, aDG glyco act 2.2*, rCAG binder -5.5, A3A deaminase -6.3, APOBEC3G inh -7.6, ALR H2O2 inh -1.5 and aDG conf 4.7*.
For Cc1cccc(OCC(=O)Nc2cc(S(=O)(=O)N3CCOCC3)ccc2N2CCCC2)c1C the results were aDG glyco act 7.4*, rCAG binder -3.5, A3A deaminase 1.9, APOBEC3G inh 5.5, ALR H2O2 inh -2.1 and aDG conf -0.1.
For Cc1cccc(C)c1NC(=O)C(c1ccncc1)N1CCN(C)CC1 (configuration not stated) the results were aDG glyco act 9.8*, rCAG binder 0.3 and aDG conf 0.3.

Screening data (PubChem)
